Test results reported in the OligoGym collection.

target: FBXL3; experiment: pooled miR-30 sensor sort-seq; sequence = guide strand; settings: shRNA
Further: reference of the scale not given here.

Question: TTTAATAATCTGTTTGATCAGC was tested. Which sensor-assay potency score (higher = more potent) did it give?
Answer: Its sensor-assay potency score (higher = more potent) is -0.685.

Question: How did the sensor-assay potency score (higher = more potent) turn out when TTGCACACACTACTAGTTCAAC was run?
Answer: The sensor-assay potency score (higher = more potent) was -1.05.

Question: TATGGAAGTGTGTCTGTCCAGG was tested. Which sensor-assay potency score (higher = more potent) did it give?
Answer: Its sensor-assay potency score (higher = more potent) is -0.66.

Question: Which sensor-assay potency score (higher = more potent) does the source give for TTAATTATAATACATTTGCTTG here?
Answer: The sensor-assay potency score (higher = more potent) was -1.08.

Question: TTGCTTGAAATTAAGGTGCTAT was tested. Which sensor-assay potency score (higher = more potent) did it give?
Answer: The sensor-assay potency score (higher = more potent) was 0.353.

Question: With TATCACAAGCTGCTTCAGCTGA as the sequence, how does the sensor-assay potency score (higher = more potent) read?
Answer: Its sensor-assay potency score (higher = more potent) is -0.251.

Question: For TACTCTTCTGAATAGTATGGAA, which sensor-assay potency score (higher = more potent) is on record?
Answer: Its sensor-assay potency score (higher = more potent) is -0.502.

Question: TTCCTTGCTGCTGTCCACCTTG was tested. Which sensor-assay potency score (higher = more potent) did it give?
Answer: The sensor-assay potency score (higher = more potent) was -0.442.

Question: TACTTGGAGAATAATGTCCTGA was tested. Which sensor-assay potency score (higher = more potent) did it give?
Answer: The sensor-assay potency score (higher = more potent) was 0.112.

Question: For TAACTCTTCATCAAGTGGCCGT, which sensor-assay potency score (higher = more potent) is on record?
Answer: Its sensor-assay potency score (higher = more potent) is -0.249.

target: FBXO25; experiment: as above; settings: shRNA

Question: With TCTTAATCCAACTCCATCCAGG as the sequence, how does the sensor-assay potency score (higher = more potent) read?
Answer: The sensor-assay potency score (higher = more potent) was -0.487.

Question: How did the sensor-assay potency score (higher = more potent) turn out when TGTGTCTCCGTACTGCTCCTTC was run?
Answer: Its sensor-assay potency score (higher = more potent) is -0.185.

Question: TTTTTTTCGATGCATATTCATG was tested. Which sensor-assay potency score (higher = more potent) did it give?
Answer: The sensor-assay potency score (higher = more potent) was -0.983.

Question: For TATTGAATATTTCTCCATCTTC, which sensor-assay potency score (higher = more potent) is on record?
Answer: Its sensor-assay potency score (higher = more potent) is -0.493.

Question: TCTGTCTTAATCCAACTCCATC was tested. Which sensor-assay potency score (higher = more potent) did it give?
Answer: The sensor-assay potency score (higher = more potent) was -1.72.

Question: For TAGGTCTTGCAGAAGATCTTTG, which sensor-assay potency score (higher = more potent) is on record?
Answer: Its sensor-assay potency score (higher = more potent) is -0.731.

Question: ATATCTTGAATTGCACTTGAGA was tested. Which sensor-assay potency score (higher = more potent) did it give?
Answer: Its sensor-assay potency score (higher = more potent) is -0.85.

Question: With TCACTAAGCATATACAACGTGG as the sequence, how does the sensor-assay potency score (higher = more potent) read?
Answer: The sensor-assay potency score (higher = more potent) was -0.518.

Question: How did the sensor-assay potency score (higher = more potent) turn out when TTGACCACATAATTGAACCTTC was run?
Answer: The sensor-assay potency score (higher = more potent) was 0.213.

Question: With TAATCCAACTCCATCCAGGAGA as the sequence, how does the sensor-assay potency score (higher = more potent) read?
Answer: The sensor-assay potency score (higher = more potent) was -0.761.

Question: For TTCACTAAGCATATACAACGTG, which sensor-assay potency score (higher = more potent) is on record?
Answer: Its sensor-assay potency score (higher = more potent) is -0.104.

Question: Which sensor-assay potency score (higher = more potent) does the source give for TTCACTTGCTTAGTCATCTGAA here?
Answer: Its sensor-assay potency score (higher = more potent) is 0.836.

target: FBXO27; experiment: as above; settings: shRNA

Question: How did the sensor-assay potency score (higher = more potent) turn out when TTTATCTAGAACAGTCTGGTTG was run?
Answer: Its sensor-assay potency score (higher = more potent) is 0.00929.

Question: How did the sensor-assay potency score (higher = more potent) turn out when TCTGGTAGTTTCTAGAACCTGA was run?
Answer: Its sensor-assay potency score (higher = more potent) is 0.603.

Question: TGATATATTATTCTTACTGTTT was tested. Which sensor-assay potency score (higher = more potent) did it give?
Answer: The sensor-assay potency score (higher = more potent) was -0.893.

Question: Which sensor-assay potency score (higher = more potent) does the source give for TTTTTTTTTAACGTAGACTTTC here?
Answer: Its sensor-assay potency score (higher = more potent) is -0.903.

Question: With TTTAACGTAGACTTTCAGCTGC as the sequence, how does the sensor-assay potency score (higher = more potent) read?
Answer: The sensor-assay potency score (higher = more potent) was 0.647.

Question: For TTGATGTTGGAGAACACGTGGG, which sensor-assay potency score (higher = more potent) is on record?
Answer: The sensor-assay potency score (higher = more potent) was -0.501.

Question: For TTTTCCTCCACCACCCAGCCGT, which sensor-assay potency score (higher = more potent) is on record?
Answer: The sensor-assay potency score (higher = more potent) was -0.662.

Question: Which sensor-assay potency score (higher = more potent) does the source give for AATTTATCTAGAACAGTCTGGT here?
Answer: The sensor-assay potency score (higher = more potent) was 0.248.

Question: For TTTTTTAACGTAGACTTTCAGC, which sensor-assay potency score (higher = more potent) is on record?
Answer: The sensor-assay potency score (higher = more potent) was -0.574.

Question: Which sensor-assay potency score (higher = more potent) does the source give for TTATCTAGAACAGTCTGGTTGG here?
Answer: Its sensor-assay potency score (higher = more potent) is 0.434.

Question: For TTACAGGTCCTTGAGGATCAGG, which sensor-assay potency score (higher = more potent) is on record?
Answer: Its sensor-assay potency score (higher = more potent) is -1.43.

Question: Which sensor-assay potency score (higher = more potent) does the source give for TGTTGCACCATCCACTTTCGGA here?
Answer: Its sensor-assay potency score (higher = more potent) is -0.815.

target: FBXO43; experiment: as above; settings: shRNA

Question: For TTCATGTCCACTATTTTCCTGT, which sensor-assay potency score (higher = more potent) is on record?
Answer: Its sensor-assay potency score (higher = more potent) is 0.372.

Question: With TAGGCTACAATCATCTTTGGAA as the sequence, how does the sensor-assay potency score (higher = more potent) read?
Answer: Its sensor-assay potency score (higher = more potent) is 0.408.

Question: TTTATCTTGAACAACAATTTCA was tested. Which sensor-assay potency score (higher = more potent) did it give?
Answer: The sensor-assay potency score (higher = more potent) was -0.614.

Question: For TAATTCTGTTAAGATGTCCAGT, which sensor-assay potency score (higher = more potent) is on record?
Answer: Its sensor-assay potency score (higher = more potent) is -0.342.

Question: TTGAACAACAATTTCACGCCAA was tested. Which sensor-assay potency score (higher = more potent) did it give?
Answer: Its sensor-assay potency score (higher = more potent) is 0.6.

Question: TTTGACTGCATGAAGTCACTTC was tested. Which sensor-assay potency score (higher = more potent) did it give?
Answer: The sensor-assay potency score (higher = more potent) was 0.521.
